# In PubChem BioAssay (NCATS):
# Inconclusive results are not listed. Activity calls are given as the source filed them. Calls come from the whole dose curve; as a rule, active = well fitted cell-killing curve with a large enough effect; inconclusive = small, poorly fitted or top-dose-only effect, or effect the other way; inactive = no such curve, though single readings can be large or run the other way.
# Assay: Quantitative High-Throughput drug screen in 47 multiple myeloma cell lines against the NCATS MIPE library collection: OPM2_DSMZ cell viability assay (AID 1919872); note: nearly all actives have a fitted effect of over 30% in size
# Conditions: OPM2 myeloma viability, CellTiter-Glo ATP luminescence, 48 h; series mostly up to 45.8 µM; viability (% of DMSO): at the top concentration
# Text: PI: Beverly A. Mock Ph.D.
# Laboratory of Cancer Biology and Genetics,
# Center for Cancer Research, National Cancer Institute,
# National Institute of Health, Bethesda, Maryland
# Drug resistance and disease progression are common in multiple myeloma (MM) patients, underscoring the need for new therapeutic combinations. […] We hypothesized that effective combinations would reduce MYC expression and enhance p16 activity. […] These preclinical data identify potentially useful drug combinations for evaluation in drug-resistant MM and reveal potential mechanisms of combined drug sensitivity.
# Described herein is the primary MIPE qHTS used to cherrypick compounds. Validated compounds were then further tested for potential synergistic activiy.
# [1] Peat TJ, Gaikwad SM, Dubois W, Gyabaah-Kessie N, Zhang S, Gorjifard S, Phyo Z, Andres M, Hughitt VK, Simpson RM, Miller MA, Girvin AT, Taylor A, Williams D, D'Antonio N, Zhang Y, Rajagopalan A, Flietner E, Wilson K, Zhang X, Shinn P, Klumpp-Thomas C, McKnight C, Itkin Z, Chen L, Kazandijian D, Zhang J, Michalowski AM, Simmons JK, Keats J, Thomas CJ, Mock BA. Drug combinations identified by high-throughput screening promote cell cycle transition and upregulate Smad pathways in myeloma. Cancer Lett. 2023 Aug 1;568:216284. doi: 10.1016/j.canlet.2023.216284. Epub 2023 Jun 24. PMID: 37356470; PMCID: PMC10408729.
# SEQUENCE No. (e.g., 1, 2, 3, etc.); […] (e.g., Cells, Incubation, Reagent, etc.); VALUE and DESCRIPTION.
# 1; Cells; 5 uL; white, solid bottom 1536-well Greiner assay plate.
# 2; Compounds; 23 nL; Kalypsis pin tool (Wako USA) equipped with a 1536-well pin head to transfer to the assay plates.
# 3; Incubation; 48 hours; 37C incubation.
# 4; Reagent;5uL; CellTiter Glo (Promega).
# 5; Detector; 425V; Luminescence; Viewlux PerkinElmer.
# NOTES (numbers refer to Sequence numbers above)
# 1. The cell-based screening methods employed in this study were like those previously published. Briefly, the corresponding myeloma cell lines were screened in 1,536-well plates with 500 cells, 5-uL per well for inhibition of cell viability (assessed by measuring ATP levels with CellTiterGlo).
# 2. NCATS MIPE 4.0 library of approved and investigational drugs were added using the Kalypsis pin tool. Wells treated with DMSO only for 100% viability and media only wells for 0% viability were used as controls.
# 3. The assay plates were covered and incubated for 48 hours in a 37C, 5% CO2 incubator with controlled humidity.
# 4. After 48 hours, CellTilter-GloTM luminescent substrate mix (Promega) reagent was added to the assay plate and plates we incubated for 5 min at room temperature.
# 5. Signal was measured as median relative luminescence units on a ViewLux (PerkinElmer) multiplate reader.
# [1] Heske CM, Davis MI, Baumgart JT, Wilson K, Gormally MV, Chen L, Zhang X, Ceribelli M, Duveau DY, Guha R, Ferrer M, Arnaldez FI, Ji J, Tran HL, Zhang Y, Mendoza A, Helman LJ, Thomas CJ. Matrix Screen Identifies Synergistic Combination of PARP Inhibitors and Nicotinamide Phosphoribosyltransferase (NAMPT) Inhibitors in Ewing Sarcoma. Clin Cancer Res. 2017 Dec 1;23(23):7301-7311. doi: 10.1158/1078-0432.CCR-17-1121. Epub 2017 Sep 12. PMID: 28899971; PMCID: PMC6636827.
# Potency is the fitted concentration of half-maximal effect.
Compound,viability (% of DMSO),Potency
COc1ccccc1OCC(O)COC(N)=O (stereo not given),116% (inactive),–
NCCCC(O)(P(=O)(O)O)P(=O)(O)O,113% (inactive),–
C#CCN[C@@H]1CCc2ccccc21,102% (inactive),–
CNS(=O)(=O)CCc1ccc2[nH]cc(C3CCN(C)CC3)c2c1,103% (inactive),–
C1CCC(C(CC2CCCCN2)C2CCCCC2)CC1 (stereo not given),–,23.5 µM (active)
S=P(N1CC1)(N1CC1)N1CC1,114% (inactive),–
CN(Cc1cc(Br)cc(Br)c1N)C1CCCCC1,81.1% (inactive),–
NNC(=O)c1ccncc1,98.6% (inactive),–
CCCCS(=N)(=O)CCC(N)C(=O)O (stereo not given),120% (inactive),–
CN(C)CCc1c[nH]c2ccc(C[C@H]3COC(=O)N3)cc12,94% (inactive),–
NC(=O)N1c2ccccc2CC(=O)c2ccccc21,104% (inactive),–
OCc1ccc(-c2nn(Cc3ccccc3)c3ccccc23)o1,90% (inactive),–
CCN(CC)CCn1c(=O)c(Cc2ccc(OC)cc2)nc2ccccc21,92.2% (inactive),–
C[C@@H](CN1CC(=O)NC(=O)C1)N1CC(=O)NC(=O)C1,125% (inactive),–
O=C(O)c1cn(C2CC2)c2cc(N3CCNCC3)c(F)cc2c1=O,104% (inactive),–
O=C(N[C@H](CO)[C@H](O)c1ccc([N+](=O)[O-])cc1)C(Cl)Cl,99.5% (inactive),–
COc1cc2nc(N3CCCN(C)CC3)nc(NC3CCN(Cc4ccccc4)CC3)c2cc1OC,–,7.43 µM (active)
CCN[C@H]1C[C@H](C)S(=O)(=O)c2sc(S(N)(=O)=O)cc21,105% (inactive),–
CCN1CCCC1CNC(=O)c1cc(S(N)(=O)=O)ccc1OC (stereo not given),108% (inactive),–
NS(=O)(=O)c1cc2c(cc1Cl)NC(C(Cl)Cl)NS2(=O)=O (stereo not given),100% (inactive),–

Compound,viability (% of DMSO),Potency
CO[C@@]12[C@H](COC(N)=O)C3=C(C(=O)C(C)=C(N)C3=O)N1C[C@@H]1N[C@@H]12,–,26.4 µM (active)
Oc1c(Cl)cc(Cl)c2cccnc12,–,26.4 µM (active)
O=S(=O)(O)CCS,109% (inactive),–
O=c1oc2c(O)c(O)cc3c(=O)oc4c(O)c(O)cc1c4c23,84.6% (inactive),–
CCn1cc(C(=O)O)c(=O)c2cc(F)c(N3CCNCC3)nc21,107% (inactive),–
CCCN[C@H]1CCc2nc(N)sc2C1,110% (inactive),–
Nc1nc(=S)c2[nH]cnc2[nH]1,–,3.72 µM (active)
CC1(C)[C@H](C(=O)O)N2C(=O)C[C@H]2S1(=O)=O,97.1% (inactive),–
COC(=O)Nc1nc2ccc(C(=O)c3ccccc3)cc2[nH]1,–,1.48 µM (active)
CCCc1nc(C)c2c(=O)[nH]c(-c3cc(S(=O)(=O)N4CCN(CC)CC4)ccc3OCC)nn12,–,5.9 µM (active)
CN(C)c1ccc(C(=C2C=CC(=[N+](C)C)C=C2)c2ccc(N(C)C)cc2)cc1,–,0.166 µM (active)
C[C@@H]1C[C@H]2[C@@H]3CCC4=CC(=O)C=C[C@]4(C)[C@@]3(Cl)[C@@H](O)C[C@]2(C)[C@@]1(OC(=O)c1ccco1)C(=O)CCl,–,23.5 µM (active)
COc1cccc(N(C)C(=S)Oc2ccc3c(c2)CCCC3)n1,85.3% (inactive),–
COc1cc(NCc2ccc3nc(N)nc(N)c3c2C)cc(OC)c1OC,–,18.7 µM (active)
Nc1ccc(S(=O)(=O)Nc2ccccn2)cc1,112% (inactive),–
CNNCc1ccc(C(=O)NC(C)C)cc1,–,8.33 µM (active)
CCc1cc(C(N)=S)ccn1,110% (inactive),–
CC1=NN(c2ccccc2)C(=O)C1,124% (inactive),–
O=S(=O)(c1cccc2cnccc12)N1CCCNCC1,105% (inactive),–
Cc1ccnc2c1NC(=O)c1cccnc1N2C1CC1,93.9% (inactive),–
